According to PubChem BioAssay AID624354 (Sanford-Burnham Center for Chemical Genomics, 2012):
Where “and” joins values, the source holds several entries; their conditions need not be identical. Equal entries are not always repeated. About 3,800 (1.1%) of roughly 360,000 compounds were called active.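 How the source made its calls: active means compounds causing at least 50% loss of cell viability in the single-dose screen, relative to plate controls; inactive means the rest.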 Only a selection was taken, and actives are over-represented in it overall. Some compounds were tested as several samples or in several runs, with calls that do not always agree.

Test: viability loss with TRAIL in NB7+C8 cells, primary screen, TRAIL sensitizer project, cell-based, ATPlite luminescence (AID 624354)
Settings: at 10 µM, stronger effect = higher value

SMILES | inhibition (viability loss, TRAIL sensitization)
O=C(O)Cc1ccc(NCc2ccccc2Cl)cc1 | 8.54% (inactive)
O=C(O)CC(SCC(=O)Nc1ccc(Br)cc1)C(=O)O (centres undefined) | -3.72% (inactive)
Fc1ccc(/C=N/Nc2nc(-c3cccnc3)nc3ccccc23)cc1 | 50.2% (active)
Cc1nn(-c2ccccc2)c(Cl)c1/C=N/NC(=O)c1nn(C)cc1[N+](=O)[O-] | 54.6% (active)
CCOc1ccc(N(CC(=O)NC2CCCCCC2)S(=O)(=O)c2c(C)[nH]c(=O)[nH]c2=O)cc1 | 11.6% (inactive)
CCn1cc(-c2cc(C(=O)O)on2)c(C)n1 | -6.48% (inactive)
Cc1ccc(NC(=O)CSCC(=O)N2CCOCC2)cc1 | -10.5% (inactive)
Cc1cccc(CS(=O)(=O)c2ncc(Cl)c(C(=O)Nc3ccc(F)cc3)n2)c1 | 36% (inactive)
COc1cc(C=O)ccc1Oc1nnnn1-c1ccccc1 | 9.4% (inactive)
COc1ccc(C(CCN(Cc2ccc(OC)c(OC)c2)C(=O)CCl)c2ccccc2)cc1 (centres undefined) | 97.3% (active)
CSCc1ccc(C(=O)Nc2cc(C)cc(C)c2)cc1 | 66.6% (active)
COc1ccccc1N1CCN(S(=O)(=O)c2ccc3c(c2)NC(=O)CS3)CC1 | 8.43% (inactive)
C/C(=N\NC(=O)COc1ccc(C)cc1[N+](=O)[O-])c1ccc2c(c1)OCCO2 | -2.67% (inactive)
CC(C)CCN1CCN(Cc2cn[nH]c2C2CCCCC2)CC1CCO (centres undefined) | 5.07% (inactive)
Fc1ccc(-c2ccc(CNCc3ccccn3)o2)cc1Cl | 4.36% (inactive)
COCc1cc(=O)[nH]c2cc(NC(=O)C(F)(F)F)c(C)cc12 | 1.06% (inactive)
Cc1ccc2sc(NNC(=O)c3ccc4c(c3)OCCO4)nc2c1C | -37.1% (inactive)
CC(=O)N1c2ccc(S(=O)(=O)N3CCCC(C(=O)NCc4ccc(Cl)cc4)C3)cc2CC1C (centres undefined) | 15.2% (inactive)
CN(CC(=O)Nc1c(Cl)cccc1Cl)C(=O)c1ccncc1 | -1.41% (inactive)
COc1cc(SC)ccc1C(=O)Nc1cc(C)ccn1 | 67.3% (active)
CC(=C/c1ccccc1)/C=N/NC(=O)c1cc(C)oc1C | 54.5% (active)
NC(=O)COc1ccc(NC(=O)c2ccccc2-c2ccccc2)cc1 | -7.08% (inactive)
Cc1ccc(/C=N/NC(=O)C2=NNC(c3ccccc3)(c3ccccc3)C2)c(O)c1 | 20.2% (inactive)
O=C(NCc1ccc(Cl)cc1)c1cc2c(nc3sccn32)s1 | 0.401% (inactive)

SMILES | inhibition (viability loss, TRAIL sensitization)
CCCCN(CC)C(=O)CN(C)S(=O)(=O)c1cccc2nsnc12 | 4.95% (inactive)
COc1cc(NC(=O)c2cncc(-c3ccc(C#N)cc3)c2)cc(C(=O)Nc2cccc(C(F)(F)F)c2)c1 | 33.4% (inactive) and 56.8% (active)
COc1cccc(/C=N\NC(=O)C2=NNC(=O)C2C)c1O (centres undefined) | 61.6% (active)
Cc1ccc(S(=O)(=O)N(CC(=O)Nc2cccc([N+](=O)[O-])c2)Cc2ccc(Cl)cc2)cc1 | 4.71% (inactive)
CCOC(=O)c1c(C)[nH]c2c1-c1ccccc1C(=O)C2=O | 94% (active)
C=CCCC(=O)N1C[C@H]2CON(C)[C@H]2C[C@H]1c1cccc(Nc2ccccc2)c1 | -0.674% (inactive)
COc1cc(/C=N/N=C(\N)c2nonc2N)cc(OC)c1OC | 36.5% (inactive)
Cc1ccc(C(=O)COC(=O)c2cccc(N3C(=O)c4c(C)nc5ccccc5c4C3=O)c2)cc1C | 60.1% (active)
CC(=O)CSc1nnc(CSc2ncccn2)n1C1CCCCC1 | -3.63% (inactive)
O=C(NCCc1ccccc1Cl)C1CCC(=O)N(CCCc2ccccc2)C1 (centres undefined) | 6.8% (inactive)
O=c1c(-c2ccccc2Cl)c[nH]n1-c1ccccc1 | 1.07% (inactive)
COC(=O)[C@@]1(Sc2ccc(C)cc2)CC(=O)N(c2cccc(SC)c2)[C@@H]1c1ccccc1 | 24.6% (inactive)
CCN(CC(=O)NC1CCS(=O)(=O)C1)c1nc(-c2cccnc2)nc2ccccc12 (centres undefined) | 11.4% (inactive)
COCCN(C(=O)CCC(=O)Nc1ccccn1)C(C(=O)NCCC(C)C)c1ccc(OC)cc1 (centres undefined) | -1.74% (inactive)
CCOC(=O)N1CCN(C(=O)C2CCN(S(C)(=O)=O)CC2)CC1 | 9.65% (inactive)
Cc1ccc(S(=O)(=O)/N=C(\CN2CCOCC2)N2CCOCC2)cc1 | -0.117% (inactive)
CCOc1ccc(C(C)=O)cc1COC(=O)c1cnc(Cl)c(Cl)c1 | 64.1% (active)
CC(C)(C)Oc1ccccc1Nc1nc(NCCO)nc(N2CCCC2)n1 | -17.8% (inactive)
O=C(Nc1nc2ccccc2s1)c1ccc2c(c1)OCO2 | 74.6% (active)
COc1cccc2c1OCC(C(=O)NCc1ccc(Cl)cc1Cl)=C2 | 12.2% (inactive)
O=C(CN1C(=O)NC2(CCOc3ccccc32)C1=O)Nc1cccc([N+](=O)[O-])c1 (centres undefined) | -2.91% (inactive)
CC(C)NC(=O)N1CCN(c2ccncc2S(=O)(=O)N2CCCCC2)CC1 | -3.19% (inactive)
COC(=O)c1sc(SC)c(S(=O)(=O)C(C)C)c1N/N=C(\C#N)S(=O)(=O)c1ccccn1 | -10.6% (inactive)
CCOC(=O)C1=C(C)OC(N)=C(C#N)C1c1cncc(-c2ccc(F)cc2)c1 (centres undefined) | -2.49% (inactive)

SMILES | inhibition (viability loss, TRAIL sensitization)
CCCCC(O)(CCCC)C(=O)NN(C(=O)CCl)c1ccccc1 | 82.8% (active)
Cc1noc(C)c1CSCC(=O)Nc1nc2ccc(Oc3ccccc3)cc2s1 | -12.9% (inactive)
Cc1noc(C)c1COC(=O)COc1ccc(-c2ccccc2)cc1 | -21.6% (inactive)
CS(=O)(=O)c1ccc2c(c1)SC1=NC(=O)/C(=C/c3ccco3)C(=N)N12 | 11.3% (inactive)
COc1ccc(CCNCC(O)Cn2ccc3ccccc32)cc1OC (centres undefined) | -3.08% (inactive)
COc1ccc(NC(=O)C2(C)Cc3c(-c4cccc(NC(C)=O)c4)ccnc3O2)cc1OC (centres undefined) | 4.61% (inactive)
Cn1c(=O)[nH]c(=O)c2c1[nH]c(=S)n2Cc1ccccc1 | 7.43% (inactive)
CCC1Oc2ccccc2N(CC(=O)NCCCN2CCN(CC)CC2)C1=O (centres undefined) | -10.7% (inactive)
COc1ccc(C(=O)OCC(=O)c2ccc(C)c(S(=O)(=O)N3CCOCC3)c2)cc1OC | 18.4% (inactive)
COc1cccc(CNC(=O)C2CCCN(S(=O)(=O)N3CC(C)CC(C)C3)C2)c1 (centres undefined) | -1.49% (inactive)
COC(=O)c1ccccc1N=Nc1c(C)[nH][nH]c1=O | -4% (inactive)
CC1C(=O)N(Cc2ccccc2)c2ccccc2N1C(=O)c1ccccc1 (centres undefined) | -0.863% (inactive)
O=C(Nc1nnc(Cc2ccc(Cl)cc2)s1)c1cccnc1 | 2.47% (inactive)
Cc1cc(C)n(C(=O)CCNC(=O)c2ccccc2Cl)n1 | 4.1% (inactive)
O=C(C[C@H]1C/C=C\C[C@@H](NC(=O)OCC2c3ccccc3-c3ccccc32)C(=O)O[C@@H](c2ccccc2)CNC1=O)N[C@H](CO)Cc1ccccc1 | 73.9% (active)
COC(=O)c1cc(S(=O)(=O)N2CCN(c3cc(C)ccc3C)CC2)c[nH]1 | -3.18% (inactive)
COc1cc2c(cc1OC)C(C)N(S(=O)(=O)c1cnc(Cl)c(Cl)c1)CC2 (centres undefined) | 75.2% (active)
COc1ccc(/C=N/N=C/c2c[nH]c(=O)c(C#N)c2Nc2ccccc2)cc1 | 19.4% (inactive)
COc1ccc(COC(=O)c2n[nH]c3ccccc23)cc1F | -10.3% (inactive)
CCOc1ccc(CCNC(=O)COC(=O)CCS(=O)(=O)c2ccc(C)cc2)cc1OCC | 6.55% (inactive)
Cc1cn([C@H]2C[C@H](O)[C@@H](CNC(=O)[C@H](N)Cc3cccnc3)O2)c(=O)[nH]c1=O | -0.759% (inactive)
CN(C)CCCn1c(N)c(C#N)c2nc(C#N)c(C#N)nc21 | -10.7% (inactive)
COC(=O)c1c(NC(=O)COc2ccc(Cl)cc2Cl)sc2c1CC(C)(C)NC2(C)C | 92.1% (active)
O=[N+]([O-])c1c(NCCO)cc(Sc2nc3ccccc3s2)c2nonc12 | 20.4% (inactive)

SMILES | inhibition (viability loss, TRAIL sensitization)
COc1cc(OC)cc(-c2nc(=S)n3ccsc3n2)c1 | -7% (inactive)
O=[N+]([O-])c1cccc(C=NN=Cc2ccccc2O)c1 | 11% (inactive)
O=C(c1cccs1)N1C[C@H](n2cc(C3CC3)nn2)[C@@H](O)C[C@@H]1c1ccccc1 | -1.93% (inactive)
CCOC(=O)c1c(Cc2ccc(Cl)cc2)c[nH]c1C | -5.16% (inactive)
O=C(Nc1cccc2cccnc12)c1ccc2sc([C@H]3C[C@H](O)[C@@H](CO)O3)nc2c1 | 7.21% (inactive)
COc1ccc(-n2nnnc2-c2nc3ccccc3s2)cc1 | 64.4% (active)
Cc1sc2ncn(CC(=O)NCCCC(=O)N3CCN(c4ccccc4F)CC3)c(=O)c2c1C | 19.6% (inactive)
CCc1nc2ccc(C(=O)N3CCN(c4cccc(Cl)c4)CC3)cc2nc1CC | 1.3% (inactive)
C#CCNc1ccc(C(=O)OCC)cc1 | 3.56% (inactive)
O=C(NCC(O)c1nc2ccccc2[nH]1)c1ccc(Br)cc1 (centres undefined) | -0.934% (inactive)
O=C(NCCCN1CCN(c2ccccc2F)CC1)C1CCC(=O)N1C1CCCCC1 (centres undefined) | 0.0726% (inactive)
Cc1c(Br)c([N+](=O)[O-])nn1CC(=O)N1CCN(Cc2ccccc2)CC1 | -5.96% (inactive)
COc1cc(OC)cc(-c2cc3ccc(F)cc3cn2)c1 | 60% (active)
O=c1oc(-c2ccccc2NS(=O)(=O)c2ccc(Cl)cc2)nc2ccccc12 | 6.47% (inactive)
c1ccc(-n2ncc(-c3nn[nH]n3)n2)cc1 | 8.97% (inactive)
N#Cc1c(-c2cccs2)nc(SCC(=O)c2ccc(Br)cc2)[nH]c1=O | -12.9% (inactive)
O=C(Nc1n[nH]c(C(F)(F)F)n1)c1cccs1 | -2.07% (inactive)
CC1(C(=O)NS(=O)(=O)Cc2cccc(Cl)c2)CCN1C(=O)Cc1ccc(Cl)cc1Cl (centres undefined) | -0.832% (inactive)
O=C(N/N=C/C=C/c1ccco1)c1cccs1 | -0.972% (inactive)
Cn1nc(-c2ccccc2)c(CSc2cccc(Cl)c2)c1Cl | 6.33% (inactive)
Cc1ccc2nc(-c3ccc(Br)cc3)cn2c1 | 67.2% (active)
CCCNC(=O)c1cc(C2CCCCN2C(=O)OC)on1 (centres undefined) | -21.1% (inactive)
